Compound activity: PubChem BioAssay, several laboratories
Sampled rows, rich in hits. Any-hit rate of the full collection: about 1.7%.
OPRM1-OPRD1 inv: inverse agonists of human mu-delta opioid receptor heterodimerization. P35372+P41143. inhibition, % at 9.3 µM. 340,000 tested, 0.21% active. cell-based MOR-DOR heterodimer luminescence, inverse agonism; in the data active = inhibition above about 22%, passing the limit was not always enough
HTR5A inv ctr: counter-screen for OPRM1-OPRD1 inverse agonists: human HTR5A inverse agonism; AID 504634; P47898; inhibition, % at 9.3 µM; 340,000 tested, 0.083% active; HTR5A cell line, luminescence; in the data active = inhibition mostly above about 23%, no sharp cut-off; inactive = mostly below about 18%
Target sequence (P47898 whole entry, looked up): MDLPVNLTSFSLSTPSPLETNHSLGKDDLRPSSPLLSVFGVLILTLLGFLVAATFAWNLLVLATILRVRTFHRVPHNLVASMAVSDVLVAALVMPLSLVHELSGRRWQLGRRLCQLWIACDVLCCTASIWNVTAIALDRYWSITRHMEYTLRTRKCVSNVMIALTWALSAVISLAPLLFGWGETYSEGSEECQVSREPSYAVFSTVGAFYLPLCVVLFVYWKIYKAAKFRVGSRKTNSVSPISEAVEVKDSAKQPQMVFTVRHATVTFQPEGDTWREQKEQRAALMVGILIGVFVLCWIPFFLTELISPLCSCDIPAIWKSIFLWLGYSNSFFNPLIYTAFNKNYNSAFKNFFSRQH
HTR5A ag: activates human HTR5A in OPRM1-OPRD1 agonist counter-screen; AID 504692; 340,000 tested, 0.61% active; activation, % at 9.3 µM; HTR5A agonist assay, luminescence, cell-based; P47898; in the data active = activation mostly above about 9.5%, no sharp cut-off; inactive = mostly below about 7.6%
V-ATPase pHluor: regulators of yeast V-ATPase proton transport. S. cerevisiae, pHLuorin cytosolic pH fluorescence. AID 504577. 350,000 tested, 0.37% active. response, % at 10 µM; in the data active = response mostly above about 7.3%, no sharp cut-off; inactive = mostly below about 5.4%; also: actives read high
beta cell repl: MIN6 beta-cell proliferation induction. 330,000 tested, 0.29% active. proliferation, % at 10 µM. MIN6 cells proliferation, ATPlite luminescence, 48 h; cells starved in 0.2% serum; 100% = growth in 10% serum;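 active = compounds whose signal lies at least 3.5 SD above the mean of all wells on their plate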
OPRM1-OPRD1 ag: agonists of human mu-delta opioid receptor heterodimerization | activation, % at 9.3 µM | cells, OPRM1-OPRD1 heterodimerization, luminescence | P35372+P41143 | 340,000 tested, 0.3% active | AID 504326; in the data active = activation above about 18%
Of the large screens only hits and unclear results are named; the others gave an inactive call.

COc1ccc(/C=N/NC(=O)C(C)Sc2ccccn2)cc1[N+](=O)[O-] (stereo not drawn)	HTR5A ag 10.9
O=C(CSc1ccc(Cl)cc1)NN=C1CCCCCC1	HTR5A ag 12
CC(C)C1NC(=S)N(Cc2ccccc2)C1=O (stereo not drawn)	none
Cc1cccc(NC(=O)Cn2cnc3c(oc4ccccc43)c2=O)c1C	none
O=C(CN(C(=O)CNC(=O)c1cccs1)c1ccccc1)NC1CCCCC1	none
c1ccc(-c2csc3ncnc(NCc4ccccn4)c23)cc1	V-ATPase pHluor 22
Cc1cc(C)n(CC(=O)NNC(=O)C2CC(=O)N(Cc3ccccc3Cl)C2)n1 (stereo not drawn)	none
CCCNS(=O)(=O)c1ccc2c(c1)n(C)c(=O)n2C	none
COc1cccc(C(=O)O/N=C(\N)c2ccccn2)c1	none
CCOC(=O)N1CCC(NC(=O)CCC(=O)N2CCOc3ccc(C)cc32)CC1	none (no result: V-ATPase pHluor)
CN(C(=O)COC(=O)c1ccccc1SCC(=O)N1CCCC1)C1(C#N)CCCCC1	none
CCCn1c(SC(C(=O)Nc2cccc(OC)c2)c2ccccc2)nc2ccccc2c1=O (stereo not drawn)	HTR5A ag 13
CC1(C)CC2(OC2c2ccccc2[N+](=O)[O-])C(=O)c2ccccc21 (stereo not drawn)	none (no result: OPRM1-OPRD1 inv, HTR5A inv ctr, HTR5A ag, beta cell repl, OPRM1-OPRD1 ag)
O=C(CN1CC(c2ccccc2)CC1=O)Nc1ccc2c(c1)OCO2 (stereo not drawn)	HTR5A ag 13.6
O=C(O)CCC(=O)Nc1nnc(C(F)(F)F)s1	none
Cc1c(C(=O)O)cccc1-n1c(C)cc(/C=N/Nc2ccc([N+](=O)[O-])cn2)c1C	V-ATPase pHluor 16
Cc1[nH]c(-c2ccco2)nc1C(=O)O	V-ATPase pHluor 23
CO/N=C\c1cc(C(=O)c2ccc(Cl)cc2Cl)cn1C	none (no result: OPRM1-OPRD1 inv, HTR5A inv ctr, HTR5A ag, OPRM1-OPRD1 ag)
Cc1ccc(-c2csc3ncnc(-n4nnc5ccccc54)c23)cc1C	none
Nc1nc(CN2CCN(c3ccccc3F)CC2)nc(Nc2ccc3c(c2)OCCO3)n1	V-ATPase pHluor 16
COc1ccc(NC(=O)CSc2n[nH]c(CNc3cccc(C)c3)n2)cc1	none
Nc1c(-c2ccc(Cl)cc2)cnc2c(-c3ccccc3)cnn12	none
CC(C)c1ncc(CO)n1Cc1c(Cl)cccc1Cl	none (no result: OPRM1-OPRD1 inv, HTR5A inv ctr, HTR5A ag, beta cell repl, OPRM1-OPRD1 ag)
COc1cc(/C=N/NC(=O)c2cc3c(ccc4ccccc43)o2)cc(OC)c1O	HTR5A ag 11
Cc1cc(/C=N/Nc2ccc([N+](=O)[O-])cn2)c(C)n1-c1ccccc1	none
COC(=O)c1sc(NC(=O)c2c(C)noc2C)nc1C	none
COc1cc(/C=N/N=C(N)N)ccc1OCc1ccc(Cl)cc1	HTR5A ag 10
CC(OC(=O)c1ccccc1Oc1ccccc1)C(=O)NC1CC1 (stereo not drawn)	none
COc1ccc(N2CC(O)(c3ccc(C)cc3)[N+]3=C2CCCC3)cc1 (stereo not drawn)	HTR5A ag 13
CN1CCN(C2=C(Cl)C(=O)c3ccccc3C2=O)CC1	OPRM1-OPRD1 ag 28 (no result: beta cell repl)
O=C(CSc1nnc(-c2ccccc2)n1-c1ccc(Cl)cc1)N/N=C/c1ccccc1C(=O)O	HTR5A ag 12
Cc1cccc2c1NC(=O)C2=O	OPRM1-OPRD1 inv 41.1 (no result: beta cell repl)
CC1CCc2c(sc3nc(C(C)(C)C)nc(N4CCN(C(=O)CCl)CC4)c23)C1 (stereo not drawn)	HTR5A ag 46, OPRM1-OPRD1 ag 72
O=C(NCCc1c[nH]c2ccccc12)OCCCCOC(=O)NCCc1c[nH]c2ccccc12	none
O=S(=O)(CCc1ccccc1)CS(=O)(=O)CCc1ccccc1	none (no result: beta cell repl)
Cc1ccc(NC(=O)c2ccc(=O)[nH]n2)cc1S(=O)(=O)Nc1ccc(SC(F)F)cc1	none
CCCNC(=O)c1onc(CSc2ccccn2)c1C(=O)NCCC	V-ATPase pHluor 22
Cc1ccc(OCC(=O)N2CCN(c3nnc(-c4ccccc4)c4ccccc34)CC2)cc1	HTR5A ag 9.0
O=C(O)/C=C/c1ccc(Cn2ccnc2)cc1	none
Cc1ccccc1-n1c(=O)n(Cc2ccccc2)c(=O)c2[nH]cnc21	none
CCOc1ccc(Nc2nc(N)nc(CCl)n2)cc1	HTR5A ag 90, OPRM1-OPRD1 ag 68
CCC(=O)N=c1sc2c(OC)ccc(OC)c2n1C	none
CS(=O)(=O)c1ncc(Cl)c(C(=O)Nc2ccc3ccccc3c2)n1	OPRM1-OPRD1 inv 57 (no result: V-ATPase pHluor, beta cell repl)
CC(C)(C)c1cc(=O)[nH]c(SCc2ccccc2Cl)n1	HTR5A ag 12
CCn1c(SCC(=O)Nc2cccc(OC)c2)nc2ccccc2c1=O	none
O=C(CCc1ccc(O)cc1)N/N=C/c1coc2ccccc2c1=O	none (no result: OPRM1-OPRD1 inv, HTR5A inv ctr, HTR5A ag, OPRM1-OPRD1 ag)
COc1ccc(C(=O)CN2C(=O)c3ccccc3C2=O)c(OC)c1C	V-ATPase pHluor 18.6
Cc1ccc(N=Cc2cc(Cc3ccccc3Cl)cc([N+](=O)[O-])c2O)c(O)c1	HTR5A ag 12
O=C(CCC(=O)c1cccs1)Nc1ccccc1F	V-ATPase pHluor 19
COc1ccc(CNC(C)C2COc3ccccc3O2)c(OC)c1 (stereo not drawn)	none
COc1ccc(NS(=O)(=O)c2cc(NC(=O)c3ccc(F)cc3)ccc2OC)cc1	none
Cc1ccc(C(=O)C(C)OC(=O)Cn2[nH]c(=O)c3ccccc3c2=O)cc1C (stereo not drawn)	HTR5A ag 12
Clc1ccc(CN2CCc3c([nH]c4ccccc34)C2)cc1Cl	HTR5A ag 14.2
c1ccc(-c2cnn3nnnc3n2)cc1	HTR5A ag 12
Cc1ccc(C(=O)C(C)OC(=O)Cn2[nH]c(=O)c3ccccc3c2=O)cc1 (stereo not drawn)	none
CC(=O)Nc1ccc(C(=O)OCC(=O)Nc2c(F)cccc2F)cc1	none
O=C(CSc1ncn[nH]1)Nc1ccc2c(c1)CCC2	HTR5A ag 12.0
Cc1ccc(SCC(=O)NCCSC(C)(C)C)cc1	V-ATPase pHluor 19
NC(=O)c1ccccc1NC(=O)CS(=O)(=O)Cc1ccccc1	HTR5A ag 9.6
COc1ccc(-c2cc(-c3c(O)c(OC)c4occc4c3OC)[nH]n2)cc1OC	none
COC(=O)N(C)C[C@H]1OCc2cnnn2CCCC(=O)N([C@H](C)CO)C[C@H]1C	none (no result: OPRM1-OPRD1 inv, HTR5A inv ctr, HTR5A ag, beta cell repl, OPRM1-OPRD1 ag)
